Among all 110,000 compounds or so, about 40 (0.04%) were called active. Another 22% or so got no clear call; they are omitted. The call rests on the fitted dose curve; in most records, active means well fitted curve in the direction sought with a large enough effect in the signal ratio (not every such curve was filed as active); inconclusive means small, poorly fitted or top-dose-only effect, or a change in a side signal; inactive means flat fitted curve, though single readings scatter; the % refers to the signal ratio. What follows is part of a selection rich in actives, with near analogues and random picks from the rest.
experiment: IkB Signaling; conditions: ABC-DLBCL IkBa-CBG/CBR dual luciferase ratio, 4 h; series mostly up to 57.1 µM; IkBa stabilization activation: at the top concentration;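 on IkBa stabilization activation: 0% = basal untreated cells and 100% = reference inhibitor full response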
Excerpt: NIH Molecular Libraries Screening Centers Network [MLSCN]
NIH Chemical Genomics Center [NCGC]
Nuclear factor kappa-B (NF-kappa-B) plays an important role in normal B cell development and survival. Diffuse large B cell lymphoma (DLBCL) is the most commonly observed type of non-Hodgkin's lymphoma. Gene expression analysis has identified an activated B cell-like subtype of DLBCL (ABC-DLBCL) which expresses known NF-kappa-B target genes. […] However, targets upstream of IKK have been largely unexplored and so nodes upstream of IKK in the NF-kappa-B pathway remain untested due to the lack of chemical probes.
A cell-sensor assay for I-kappa-B-alpha stabilization was developed with NIH investigator Dr. R. Eric Davis in Dr. Louis M. Staudt's laboratory. The assay uses green (CBG68) and red (CBR) emitting beetle luciferases [Chroma-Glo(TM) developed by Promega Corp.] where the green luciferase is fused to I-kappa-B-alpha and the red luciferase is present in its native state. Both luciferase genes are stably present in the OCI-Ly3 human ABC DLBCL cell line, but their expression is under the control of tetracycline-inducible promoters. Following the addition of doxycycline to induce expression of the luciferases, the green luminescence in control cultures rises only slowly because the CBG fusion partner I-kappa-B-alpha is targeted by IKK activity for rapid degradation. In contrast, green luminescence rises rapidly in the presence of proteasome inhibitors or IKK inhibitors. The rise in red luminescence of CBR is not affected by proteasome or IKK inhibitors, and serves as normalization for cell number and nonspecific effects. Compounds were screened as a concentration-titration series that ranged from 57 uM to 0.7 nM.
NCGC Assay Protocol Summary:
Cells were seeded in 1536-well plates at 5000 cells/3ul in IMDM medium containing 0.5% FBS, w/o phenol red, L-glutamine, 25 mM HEPES, 3 mg/ml sodium bicarbonate. After centrifugation for 1 min. at 1000 rpm, 23 nl of compounds or DMSO were delivered to each well using a pin tool. Then 1ul 80ng/ml doxycycline was dispensed into white solid 1536-well plates and the plates were incubated at 37C/5% C02 in a cell incubator for 4 hrs. Then 4 ul Chroma-Glo luminescent substrate mix (Promega) was added to each well. The plate was incubated at R.T. for 10-15 min. The plates were measured on a ViewLux plate reader for green luminescence (540/20 nm filter) and red luminescence (618/8 nm filter). The green and red luminescent signals were corrected for red and green luminescence filter overlap using previously determined filter calibration constants (determined using the procedure outlined in the Promega Technical Manual). The %Activity was determined from the ratio of corrected green/red luminescent values. Green luminescent and ratio %Activity was determined by normalizing to the difference in signal between basal cells (0% Activity) and cells incubated with 10 uM of the proteasome inhibitor MG-132 (100% Activity). Red luminescent %Activity was normalized to the difference between red luminesence in basal cells (0%Activity) and zero luminescence (-100% Activity).
Concentration-response curves were fitted to the signals arising from the green luminescence (I-kappa-B-alpha-luciferase fusion; IkB-luc) and the red luminescence (unfused luciferase; luc) as well as the calculated ratio. The concentration-effect curves were then classified based on curve quality (r2), response magnitude and degree of measured activity. Compounds were then categorized based on their concentration-response curves for all three datasets (Ikb-luc, luc and ratio).
Keywords: IKK, I-kappa-B, IkB, IkBa, cytotoxicity, luminescence, MLSMR, MLSCN, NIH Roadmap, qHTS, NCGC
Potency means the concentration at half of the fitted maximal effect.

SMILES	IkBa stabilization activation	Potency
Cc1cc(C)c2oc(C(=O)Nc3ccc(S(=O)(=O)N4CCCCCC4)cc3)cc(=O)c2c1	2.05% (inactive)	
O=C1OC(C(=O)Nc2cccc(Br)c2)Cc2ccccc21 (centres undefined)	-0.928% (inactive)	
Cc1oc2c(c1C(=O)Nc1ccc(F)c(F)c1)C1=NCCN1C=N2	0.228% (inactive)	
CCCC(=O)Nc1c(O)c2ccccc2[nH]c1=O	-0.355% (inactive)	
COc1cccc(CNC(=O)C2CCC(CNS(=O)(=O)c3cccs3)CC2)c1 (centres undefined)	-3.86% (inactive)	
Cc1ccc(S(=O)(=O)n2nc(-c3ccc(Cl)cc3)nc2NCc2ccccc2)cc1	1.79% (inactive)	
COc1ccc(S(=O)(=O)N2CCCCC2)cc1C(=O)NC1CCS(=O)(=O)C1 (centres undefined)	1.49% (inactive)	
Cc1cccc(NC(=O)CSc2nc(-c3ccco3)cc(C(F)(F)F)n2)c1C	1.98% (inactive)	
Cc1ccccc1OCC(=O)Nc1c(C(=O)Nc2ccccc2F)oc2ccccc12	-0.867% (inactive)	
COc1cc(NC(=O)NCC2CCN(Cc3ccc(C)cc3)CC2)cc(OC)c1OC	2.66% (inactive)	
CSc1ccc(C2c3c(oc4ccccc4c3=O)C(=O)N2CCCN2CCOCC2)cc1 (centres undefined)	-1.64% (inactive)	
CCC(=O)N1CCc2cc(CNC(=O)Nc3ccccc3Cl)ccc21	0.103% (inactive)	
O=C(NCCCO)c1nn(-c2ccc(Cl)cc2)nc1CO	-1.87% (inactive)	
CC(C)c1ccc(NC(=O)Cn2c3ncccc3c(=O)n2-c2ccccc2)cc1	-1.21% (inactive)	
CCCSc1nc2sc3c(c2c(=O)n1-c1cccc(Br)c1)CC(C)(C)OC3	1.69% (inactive)	
O=C(NCc1ccc(F)cc1)c1ccc2nc(N3CCCCC3)sc2c1	-0.827% (inactive)	
O=C(NCCCO)C(=O)Nc1c2c(nn1-c1ccccc1)CSC2	-1.36% (inactive)	
COc1cc(OC)c(OC)cc1/C=C/c1nc2ccccc2c(=O)n1-c1ccc(Br)c(C)c1	-1.32% (inactive)	
Cc1cccc(NC(=O)CSc2nc3c(oc4ccccc43)c(=O)n2-c2ccc(F)cc2)c1	-0.455% (inactive)	
CCCNC(=O)CCn1nc(-c2ccccc2)c2ccccc2c1=O	2.39% (inactive)	
Cc1nc2nc(SCC(=O)N(Cc3ccccc3)C(C)C)nn2c(C)c1Cc1ccccc1Cl	3.24% (inactive)	
Cc1ccc(S(=O)(=O)c2nnn3c2nc(N2CCN(c4ccccc4F)CC2)c2cc(Cl)ccc23)cc1C	-1.33% (inactive)	
COc1ccccc1-c1noc(-c2ccc(NCc3ccccc3)c([N+](=O)[O-])c2)n1	-0.999% (inactive)	
CCOc1ccc(CCNC(=O)c2c(C)oc3ncn(C)c(=O)c23)cc1	-0.592% (inactive)	
COc1ccc(CCNC(=O)Cn2c(=O)cc(C(F)(F)F)c3c(C)nn(C)c32)c(OC)c1	0.371% (inactive)	

SMILES	IkBa stabilization activation	Potency
CCN(CCCNC(=O)c1c(C)oc2ncn(CC(C)C)c(=O)c12)Cc1ccccc1	1.93% (inactive)	
CC(=O)Nc1ccc2nc(SCCOc3cc(C)cc(C)c3)sc2c1	-0.0445% (inactive)	
CC(C)(C)OC(=O)N1CCC(c2c(C(=O)N3CCc4ccccc4C3)cnn2-c2ccc(F)cc2)CC1	0.532% (inactive)	
CCCCOC(=O)CSc1ncnc2sc3c(c12)CCC(C)C3 (centres undefined)	3.48% (inactive)	
O=C1CC(c2nnc(Cc3ccc(Cl)cc3)o2)CN1c1ccccc1 (centres undefined)	2.11% (inactive)	
Cc1cc2c(cc1S(=O)(=O)CCC(=O)Nc1ccc(OC(F)(F)F)cc1)OCC(=O)N2	6.21% (inactive)	
O=C(COc1ccccc1F)OCc1cc(=O)n2nc(C3CCCCC3)sc2n1	2.16% (inactive)	
CCN(CC)c1ccc(NS(=O)(=O)c2cc(-c3cc(C)no3)ccc2C)c(C)c1	0.135% (inactive)	
COC(=O)c1ccccc1NC(=O)c1cnn(-c2ccc(F)cc2)c1-n1cccc1	27.9% (inactive)	
CCOc1ccccc1C(=O)NC1(C(F)(F)F)C(=O)Nc2c1c(=O)[nH]c(=O)n2-c1ccc(F)cc1 (centres undefined)	-1.66% (inactive)	
O=C1C(c2[nH]c3ccccc3c2O)=Nc2ccccc21		2510 nM (active)
O=C(NCCc1ccccc1)c1ccc2c(c1)N(Cc1ccccc1)C(=O)c1ccccc1S2(=O)=O	-2.13% (inactive)	
CN1C(=O)c2[nH]nc(-c3ccc(F)cc3)c2C1c1ccccn1 (centres undefined)	2.45% (inactive)	
CCCCN(CC)CCCNC(=O)c1nn(C)c2c1CSc1ccccc1-2	2.35% (inactive)	
CCCN1CCN(CCCNC(=O)c2cnn(-c3ccc(C)cc3)c2-n2cccc2)CC1	-2.29% (inactive)	
O=C1Cc2cc(S(=O)(=O)Nc3ccc(OC(F)(F)F)cc3)cc3c2N1CCC3	6.23% (inactive)	
Cc1ccc(-c2cnc(C3CC3)o2)cc1S(=O)(=O)Nc1cccc(C)c1C	-1.63% (inactive)	
CCCOc1ccc(CNC(=O)C2CCN(c3nn4c(=O)cc(C)nc4s3)CC2)cc1	-0.122% (inactive)	
CCOc1cc(CNC(=O)c2sc3ncnc(N(C)C4CCCCC4)c3c2C)ccc1OC	-1.17% (inactive)	
O=C(NCCc1ccccc1)C(=O)NCC(c1ccco1)S(=O)(=O)c1ccccc1 (centres undefined)	-1.39% (inactive)	
Cc1cc(C)cc(NS(=O)(=O)c2ccc(-c3cc(C)no3)s2)c1	2.64% (inactive)	
CCOC(=O)c1ccc(NC(=O)c2c(NCc3cccc(OC)c3)sc3c2CCC3)cc1	-1.01% (inactive)	
CCOc1ccccc1NC(=O)Cn1c(=O)n(Cc2ccco2)c(=O)c2sc3ccccc3c21	4.55% (inactive)	
COc1cccc(NC(=O)CN2C(=O)c3ccccc3Sc3ncccc32)c1	4.99% (inactive)	
